From ChEMBL document CHEMBL3988442, “University of Dundee, Small-Polar-MMV Screening Library” (2021)
Several values for one entry are separate records, joined by “and”; a condition that tells them apart may be missing. Identical values can stand only once. Screen size: about 34,000 compounds; about 290 (0.85%) showed an effect of 50% or more. What follows is part of a selection rich in strong results, with near analogues and random picks from the rest.

Test system: Plasmodium falciparum
Assay: Plasmodium falciparum sporozoite viability assay
Assay type: functional, organism-based
Design: scale not given: in the data most compounds retested in dose-response had high values

| SMILES | Percent Effect [%] | Percent Effect (10 mM as filed; unlikely as a test dose) |
| --- | --- | --- |
| COCCN1CCOCC12CCN(C(=O)c1ccncc1)CC2.O=C(O)C(F)(F)F | -4.875 |  |
| Cc1cccc(Nc2ccc(C3CCCCN3)cn2)n1 (configuration not stated) |  | 97.8% and 85.07% and 40.73% |
| CC(C)(C)n1cc(C2=CCN(CCNC(N)=O)CC2)cn1 |  | -28.2% and -25.06% |
| O=C(O)C(F)(F)F.O=C(O)C(F)(F)F.c1cncc(N2CCOCC3(CN(Cc4cccs4)CCO3)C2)c1 (configuration not stated) | 7.302 |  |
| CNC(=O)[C@@H]1CN(Cc2ccccc2)C[C@H]1C(=O)c1ccc(F)cc1 | 12.45 |  |
| CCS(=O)(=O)N1CCN(CC2CC2)c2ncccc2C1 | 11.27 |  |
| Cc1cc(O)nc(C2CCCNC2)n1.Cl (configuration not stated) | 1.062 |  |
| CC(C)(C)n1cc(C2=CCN(CCN3CCCCCC3)CC2)cn1 |  | -30.5% and -32% |
| CCc1nc(CNC(C)Cn2cccn2)cs1 (configuration not stated) | 4.8 |  |
| O=C(O)C(F)(F)F.O=C(O)C(F)(F)F.O=S(=O)(C1CC1)N1CCC2(CC1)CN(Cc1ccccn1)CCO2 | 0.5199 |  |
| Cc1nc(O)cc(CN2CC=C(c3cnn(C(C)(C)C)c3)CC2)n1 |  | -34.41% and -32.55% |
| CC(C)(C)n1cc(C2=CCN(CCc3ccccn3)CC2)cn1 |  | 78.88% and 77.42% |
| Cl.FC(F)(F)c1nc(C2CCCNC2)no1 (configuration not stated) | 6.016 |  |
| O=C(Cc1ccccn1)N1CCN2C[C@H](OCCN3CCCC3)C[C@H]2C1.O=C(O)C(F)(F)F.O=C(O)C(F)(F)F.O=C(O)C(F)(F)F | -8.505 |  |
| c1cnc(Nc2ccc(C3CCCCN3)cn2)cn1 (configuration not stated) |  | -2.241% and -0.3197% and -12.37% |
| O=C(O)C(F)(F)F.O=C(O)C(F)(F)F.c1cnc(N2CC3(CCN(Cc4ccncc4)C3)C2)nc1 | -6.54 |  |
| O=C(O)C(F)(F)F.O=C(O)C(F)(F)F.c1cncc(COCC2CC[C@H]3[C@H]2OCCN3Cc2ccoc2)c1 (some centres not stated) | 12.08 |  |
| O=C(O)C(F)(F)F.O=C(O)C(F)(F)F.c1cncc(OC[C@@]23CCC[C@@H]2CN(C2CCOCC2)C3)c1 | 9.846 |  |
| CC(C)(C)n1cc(C2=CCN(CCc3ccccc3)CC2)cn1 |  | 84.88% and 75.7% and 89.28% |
| CC(C)(C)n1cc(C2=CCN(CCNC(=O)c3ccccc3)CC2)cn1 |  | -11.67% and -1.893% |
| Cc1cc(C)nc(C2CCCNC2)n1.Cl.Cl (configuration not stated) | 16.42 |  |
| O=C(c1ccsc1)N1CCN2C[C@H](OCc3ccccn3)C[C@H]2C1 | 1.117 |  |
